Hit rate of the full screen: of about 25,000 compounds, about 970 (3.9%) were called active. Roughly 8% stayed inconclusive and do not appear here. No rule for the calls is given here. The entries come from a sample that favours actives as a whole.
Experiments:
Assay in all cases: Primary Screen for Target Class Profiling of Small Molecule Inhibitors of Methyltransferases
[1] = target: Catechol O-methyltransferase (Homo sapiens) (UniProt P21964); conditions: purified enzyme, MTase-Glo SAH luminescence; activity change, negative = inhibition: at 40 µM, stronger effect = lower value; outcome: 40 uM
Chain of Catechol O-methyltransferase (Homo sapiens) (P21964 whole entry, looked up): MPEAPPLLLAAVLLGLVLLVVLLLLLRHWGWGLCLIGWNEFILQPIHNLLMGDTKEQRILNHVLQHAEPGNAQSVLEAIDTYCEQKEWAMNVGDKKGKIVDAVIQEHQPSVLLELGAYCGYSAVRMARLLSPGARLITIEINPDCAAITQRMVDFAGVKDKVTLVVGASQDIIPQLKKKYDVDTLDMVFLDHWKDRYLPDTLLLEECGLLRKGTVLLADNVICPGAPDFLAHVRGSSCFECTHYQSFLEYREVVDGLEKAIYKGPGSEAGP
Excerpt: (§1) PI: Matthew D. Hall Ph.D. and Quinlin M. Hanson Ph.D.
(§2) National Center for Advancing Translational Sciences (NCATS)
(§3) National Institute of Health (NIH), Rockville, MD
(§4) Target class profiling (TCP) is a chemical biology approach amenable to investigating understudied biological targets. TCP is achieved by developing a generalizable assay platform and applying it to screen a curated set of compound libraries against representative members of a target class. Small molecule methyltransferases (SMMTase) are a subclass of methyltransferase that act on metabolites to modulate signaling pathways, metabolize xenobiotics, or balance the available methyl pool. We screened four curated libraries totaling 27,574 unique compounds against the SMMTases nicotinamide N-methyltransferase (NNMT), phenylethanolamine N-methyltransferase (PNMT), histamine N-methyltransferase (HNMT), glycine N-methyltransferase (GNMT), catechol O-methyltransferase (COMT), and guanidinoacetate N-methyltransferase (GAMT). The data generated by this TCP can be leveraged for informed tool molecule development. For example, in the associated publication we identified a chemotype of HNMT-selective inhibitors. Additionally, we identified a putative SMMTase-selective inhibitor with potential as a tool molecule for studying broader methyltransferase biology.
(§5) High-through put screening assays were developed at the National Center for Advancing Translational Science (NCATS) for the enzymes NNMT, PNMT, HNMT, GNMT, COMT, and GAMT. Enzymatic activity was measured as a function of SAM cofactor conversion using the MTase Glo kit (Promega) for all enzymes. All assays were performed in 1536-well format with substrates and SAM concentrations at KM values. Enzyme concentration and assay timing were optimized for 10-20% SAM conversion. Initial screening of 27,574 compounds was done as single-point assays using the highest compound concentration (40 uM). […] These compounds were replated in 11-point dose response and assayed against NNMT, PNMT, HNMT, GNMT, COMT, GAMT, and a counter-assay. The IC50 and efficacy (maximal response) values were determined for each dose-response curve. These values are also accounted for in the area under the curve (AUC) values.
(§6) PROTOCOL TABLE (as described by Inglese J, Shamu CE and Guy RK. 2007)
(§7) SEQUENCE No. (e.g., 1, 2, 3, etc.); […] (e.g., Cells, Incubation, Reagent, etc.); VALUE; DESCRIPTION.
(§8) 1; Reagent; 2 uL; SMMTase Enzyme (2x) in reaction buffer, columns 1- 48.
(§9) 2; Reagent; 1 uL; SAM (4x) in reaction buffer, columns 1-48.
(§10) 3; Controls; 23 nL; DMSO in column 4; sinefungin in DMSO (0 uM - 40 uM) in 7-point 1:2 dilution series (n = 2) in column 2.
(§11) 4; Compounds; 23 nL; Columns 5-48.
(§12) 5; Reagent; 1 uL; Substrate (4x) in reaction buffer, columns 2-48.
(§13) 6; Time; 20-30 min; Incubation.
(§14) 7; Reagent; 1 uL; MTase-Glo reagent (5X), columns 1-48.
(§15) 8; Time; 30 min; Incubation.
(§16) 9; Reagent; 5 uL; MTase-Glo Detection reagent, columns 1-48.
(§17) 10; Time; 30 min; Incubation, luminescence evolution.
(§18) 11; Detection; Luminescence; ViewLux uHTS Microplate Imager (PerkinElmer).
(§19) NOTES (numbers refer to Sequence numbers above)
(§20) 1, 2, 5. White Medium Binding Greiner 1536-well plates (Cat #789175-F, Greiner Bio-One, Monroe, NC); Reaction buffer: 50 mM Tris, pH 8.0, 3 mM MgCl2, 1 mM EDTA, 50 mM NaCl, 1 mM DTT, and 0.1 mg/mL BSA. Evaporation was prevented by covering assay plates with metal lids containing holes to allow gas diffusion.
(§21) 1. Six SMMTase were profiled: HNMT, GNMT, PNMT, COMT, NNMT, GAMT
(§22) 5. The corresponding substrate was used for each enzyme: HNMT - 5.3 uM Histamine; GNMT - >500 uM Glycine; PNMT - 16.2 uM Norephinephrine; COMT - 13.7 uM Norephinephrine; NNMT - 3.8 uM Nicotinamide; GAMT - 2.5 uM Guanidinoacetate.6, 8, 10. Room temperature
(§23) 6. Final reaction conditions: 10 nM COMT, 5 uM SAM, 15 uM norepinephrine, 50 mM Tris, pH 8.0, 3 mM MgCl2, 1 mM EDTA, 50 mM NaCl, 1 mM DTT, and 0.1 mg/mL BSA; refer to tables 2 and S1 for specific timing.
8. […]

[2] = target: Glycine N-methyltransferase (Homo sapiens) (UniProt Q14749); conditions: purified enzyme, MTase-Glo SAH luminescence; measured here: GNMT inhibition; at 40 µM; stronger effect = lower value
Chain of Glycine N-methyltransferase (Homo sapiens) (Q14749 whole entry, looked up): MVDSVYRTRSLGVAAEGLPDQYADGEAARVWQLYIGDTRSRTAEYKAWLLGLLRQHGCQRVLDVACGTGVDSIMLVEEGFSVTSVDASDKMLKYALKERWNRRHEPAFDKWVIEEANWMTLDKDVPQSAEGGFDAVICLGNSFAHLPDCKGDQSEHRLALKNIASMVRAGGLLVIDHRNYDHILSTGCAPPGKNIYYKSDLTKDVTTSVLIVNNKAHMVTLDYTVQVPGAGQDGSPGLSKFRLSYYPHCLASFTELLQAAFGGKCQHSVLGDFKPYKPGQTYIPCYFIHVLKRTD
Excerpt: as §1, §2, §3, §4, §5, §6, §7, §8, §9, §10, §11, §12, §13, §14, §15, §16, §17, §18, §19, §20, §21, §22, §23
8. […]

[3] = target: Guanidinoacetate N-methyltransferase (Homo sapiens) (UniProt Q14353); conditions: purified enzyme, MTase-Glo SAH luminescence; measured here: GAMT inhibition; at 40 µM; stronger effect = lower value
Excerpt: as §1, §2, §3, §4, §5, §6, §7, §8, §9, §10, §11, §12, §13, §14, §15, §16, §17, §18, §19, §20, §21, §22, §23
8. […]

[4] = target: Histamine N-methyltransferase (Homo sapiens) (UniProt P50135); conditions: purified enzyme, MTase-Glo SAH luminescence; measured here: HNMT inhibition; at 40 µM; stronger effect = lower value
Chain of Histamine N-methyltransferase (Homo sapiens) (P50135 whole entry, looked up): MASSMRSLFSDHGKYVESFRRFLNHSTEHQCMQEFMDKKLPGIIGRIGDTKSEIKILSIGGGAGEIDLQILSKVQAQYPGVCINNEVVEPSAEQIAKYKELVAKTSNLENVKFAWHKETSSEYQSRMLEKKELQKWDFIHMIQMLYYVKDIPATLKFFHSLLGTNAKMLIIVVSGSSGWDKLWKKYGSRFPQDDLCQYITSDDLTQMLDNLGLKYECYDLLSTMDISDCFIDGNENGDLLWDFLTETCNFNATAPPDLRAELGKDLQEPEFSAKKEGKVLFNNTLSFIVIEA
Excerpt: as §1, §2, §3, §4, §5, §6, §7, §8, §9, §10, §11, §12, §13, §14, §15, §16, §17, §18, §19, §20, §21, §22, §23
8. […]

[5] = target: Nicotinamide N-methyltransferase (Homo sapiens) (UniProt P40261); conditions: purified enzyme, MTase-Glo SAH luminescence; measured here: NNMT inhibition; at 40 µM; stronger effect = lower value
Chain of Nicotinamide N-methyltransferase (Homo sapiens) (P40261 whole entry, looked up): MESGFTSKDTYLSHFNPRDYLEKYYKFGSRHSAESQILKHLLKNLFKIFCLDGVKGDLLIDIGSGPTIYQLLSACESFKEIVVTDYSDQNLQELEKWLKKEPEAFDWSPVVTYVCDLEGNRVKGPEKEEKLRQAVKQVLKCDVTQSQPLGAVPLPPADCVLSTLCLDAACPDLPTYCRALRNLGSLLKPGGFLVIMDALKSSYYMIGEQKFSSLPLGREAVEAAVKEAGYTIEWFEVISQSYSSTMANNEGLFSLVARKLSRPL
Excerpt: as §1, §2, §3, §4, §5, §6, §7, §8, §9, §10, §11, §12, §13, §14, §15, §16, §17, §18, §19, §20, §21, §22, §23
8. […]

[6] = target: Phenylethanolamine N-methyltransferase (Homo sapiens) (UniProt P11086); conditions: purified enzyme, MTase-Glo SAH luminescence; measured here: PNMT inhibition; at 40 µM; stronger effect = lower value
Chain of Phenylethanolamine N-methyltransferase (Homo sapiens) (P11086 whole entry, looked up): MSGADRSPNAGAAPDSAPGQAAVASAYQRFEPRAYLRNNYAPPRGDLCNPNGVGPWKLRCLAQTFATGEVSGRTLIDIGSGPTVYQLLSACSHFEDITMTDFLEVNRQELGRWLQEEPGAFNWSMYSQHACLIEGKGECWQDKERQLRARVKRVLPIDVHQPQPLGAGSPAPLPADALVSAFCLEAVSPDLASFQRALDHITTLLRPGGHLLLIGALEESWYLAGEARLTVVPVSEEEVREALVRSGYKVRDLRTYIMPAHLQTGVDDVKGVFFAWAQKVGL
Excerpt: as §1, §2, §3, §4, §5, §6, §7, §8, §9, §10, §11, §12, §13, §14, §15, §16, §17, §18, §19, §20, §21, §22, §23
8. […]
% is scaled to controls: 0 for no effect and ±100 for the full control effect.

Row | SMILES | activity change, negative = inhibition [1] | activity change, negative = inhibition [2] [%] | activity change, negative = inhibition [3] [%] | activity change, negative = inhibition [4] [%] | activity change, negative = inhibition [5] [%] | activity change, negative = inhibition [6] [%]
1 | COc1cccc(-c2nnc3n(CCc4ccccc4)c(=O)c4ccccc4n23)c1O | 0.892% (inactive) | -4.84 | 0.066 | 2.53 | -3.08 | 0.274
2 | Cc1nc2c(c(NC3CC3)n1)CCN(C(=O)CCc1cccnc1)CC2 | -0.626% (inactive) | -3.41 | -8.98 | -2.51 | -8.36 | -4.07
3 | Cc1noc(C)c1S(=O)(=O)NCCC1CN(c2cnn(C)c(=O)c2)CCO1 (stereo not drawn) | 4.53% (inactive) | -1.17 | -2.35 | 0.773 | -1.18 | 5.68
4 | CCOC(=O)c1cc(Nc2ccc(C(C)=O)cc2)c2cc(Cl)ccc2n1 | -3.11% (inactive) | -4.22 | 6.82 | 0.863 | 6.54 | -3.31
5 | COc1cc(C)c(C(=O)Oc2cc(C)c(C(=O)Oc3cc(C)c(C(=O)NC(C)C(=O)O)c(O)c3)c(O[C@@H]3O[C@H](CO)[C@@H](O)[C@H](O)[C@H]3OC(C)=O)c2)c(OC)c1 (stereo partly drawn) | -0.843% (inactive) | -0.029 | 0.21 | 6.89 | -10.4 | -0.399
6 | COc1cccc(C(=O)N(CC(C)C)CC2CN(C(=O)Nc3ccccc3)CCO2)c1 (stereo not drawn) | -3.51% (inactive) | -5.73 | -3.93 | -3.02 | -7.14 | 0.149
7 | COC1CCN(CC2CCCCCN2C(=O)NCc2ccc(F)cc2)CC1 (stereo not drawn) | 0.269% (inactive) | -0.541 | -1.47 | 0.992 | 0.892 | -1.43
8 | O=C(NCc1ccc2c(c1)OCO2)c1sc(=S)n2c1[nH]c(=O)c1ccccc12 | -20.2% (active) | -52.7 | 0 | -2.67 | -35.9 | -28.2
9 | CCc1ccc(NS(=O)(=O)c2cc3c(cc2C)n(C)c(=O)n3C)cc1 | 6.7% (inactive) | 2.79 | 0 | 1.74 | -13.9 | -1.81
10 | Cc1nc2c(c(-c3ccc(O)cc3)n1)CN(C(=O)c1ccccc1C)CCC2 | -2.56% (inactive) | -6.74 | -3.52 | -0.862 | -11.6 | -8.96
11 | CCNC(=O)N1CC[C@H]2CC(=O)N(Cc3cccnc3)CC[C@H]2C1 | -8.99% (inactive) | -6.64 | -7.68 | -5.27 | -14.8 | -11.5
12 | CN(CCCNC(=O)CCCc1nnc2n3nc(-c4ccccc4)nc3c3ccccc3n12)Cc1ccccc1 | -4.54% (active) | -16.6 | 1.44 | -57.9 | 0.458 | -4.78
13 | FC(F)(F)c1cccc(C2=NOC3(CCCN(CC4CCCCC4)C3)C2)c1 (stereo not drawn) | -1.26% (inactive) | -2.05 | 2.98 | 1.38 | -6.62 | 6.26
14 | O=C(C1CC1)N1CCn2c(nn(-c3ccc(F)cc3)c2=O)C1 | -5% (inactive) | -3.41 | -8.31 | -2.04 | -9.2 | -5.36
15 | NC(=O)c1cnc(NCCc2ccc(O)c(Cl)c2)nc1NCc1ccccc1 | -21.7% (active) | -31.8 | -12.1 | -36 | -88.5 | -23.4
16 | O=C(c1ccc(C(F)(F)F)cc1)N1CCC2(COc3ccncc3[S+](=O)([O-])N2)C1 (stereo not drawn) | -0.613% (inactive) | -4.6 | -3.02 | -0.962 | -5.7 | -0.429
17 | CN(C)CCN(C)[C@H]1[C@@H]2OC[C@@H](O2)[C@@H](NCc2ccc(N(C)C)cc2)[C@@H]1O | 2.76% (inactive) | 0.488 | 1.19 | 0.035 | -5 | 0.902
18 | CC(=O)c1cnc2ccc(-c3cc(Cl)c(O)c(Cl)c3)nc2c1NC1CCC(CN(C)C)CC1 (stereo not drawn) | 2.27% (active) | -9.49 | 1.31 | -75.4 | -14.2 | 0.349
19 | CC1(C(=O)NC2CCCCC2)Cn2c(nc3ccccc32)C(=O)N1CCCc1ccccc1 (stereo not drawn) | -0.028% (inactive) | -0.457 | 2.95 | -0.222 | 2.79 | -1.29
20 | O=C(NCc1ccc(Cl)cc1)c1cc(-c2ccc[nH]2)n[nH]1 | -7.05% (inactive) | -26.5 | -7.92 | -7.72 | -8.3 | 2.91
21 | CC1=C(C(=O)O)/C(=C/CO[C@@H]2O[C@H](COC(=O)/C=C/c3ccc(O)cc3)[C@@H](O)[C@H](O)[C@H]2O)C(O)C1 (stereo partly drawn) | -20.2% (inactive) | 4.68 | 4.63 | 9.32 | -5.67 | 0.561
22 | COc1ccccc1N1CCN(C(=O)C[C@@H]2C[C@@H](C(C)C)[C@H](CO)C=C2C)CC1 | -4.58% (inactive) | -5.78 | -7.59 | -2.03 | -11.8 | 3.34
23 | Cc1cccc(CCNC(=O)c2cc3n(n2)CC(C)(C(=O)NCc2ccccc2)N(C)C3=O)c1 (stereo not drawn) | 0.858% (inactive) | 3.01 | 0.251 | 3.89 | 3.49 | 1.3
